Experiment [1] can be described thus: qHTS assay to identify small molecule antagonists of the glucocorticoid receptor (GR) signaling pathway - cell viability counter screen (AID 720693). Also: nearly all actives have a fitted effect of over 55% in size. For orientation: In qHTS, concentration-response curves come from the screen itself.
The nature of experiment [2]: qHTS assay for identifying genotoxic compounds that show differential cytotoxicity against isogenic chicken DT40 cell lines with known DNA damage response pathways - wild type cell line (AID 743012). Also: nearly all actives have a fitted effect of over 60% in size. Also: potency is read from the fitted curve at half-maximal effect. The gist of the method:
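Wild type DT40, 300 cells/well, ~0.5 h settle at 37 C/5% CO2; compounds in DMSO added by pintool; 40 h at 37 C/5% CO2; CellTiter-Glo, 30 min RT; luminescence.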

Experiment [3] is described as follows: qHTS assay for identifying genotoxic compounds that show differential cytotoxicity against isogenic chicken DT40 cell lines with known DNA damage response pathways - Rev3 mutant cell line (AID 743014). Also: nearly all actives have a fitted effect of over 55% in size. Also: potency is read from the fitted curve at half-maximal effect.
A short description of experiment [4]: qHTS assay for identifying genotoxic compounds that show differential cytotoxicity against isogenic chicken DT40 cell lines with known DNA damage response pathways - Rad54/Ku70 mutant cell line (AID 743015). Also: nearly all actives have a fitted effect of over 60% in size. Also: potency is read from the fitted curve at half-maximal effect.
Experiment [5] is described as follows: qHTS assay to identify small molecule antagonists of the androgen receptor (AR) signaling pathway - cell viability counter screen (AID 743033; also: nearly all actives have a fitted effect of over 45% in size; also: potency is read from the fitted curve at half-maximal effect).
Experiment [6] is described as follows: qHTS assay to identify small molecule antagonists of the androgen receptor (AR) signaling pathway using the MDA cell line - cell viability counter screen (AID 743041; also: nearly all actives have a fitted effect of over 45% in size). The gist of the method:
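Cells were plated at 3,000 per well and left 5 h. Compounds in DMSO were then pinned in, followed by R1881. After 16 h at 37C, CellTiter-Fluor fluorescence gave viability.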

The structures appear in SMILES notation. Inconclusive results are not listed. The source holds several records for some structures; these can differ, active in one and inactive in another. Calls of active or inactive are those of the source. Calls follow the shape of the dose curve; as a rule, active = well fitted curve in the direction sought with a large enough effect in the repeat runs; inconclusive = weak or mixed curves; inactive = no such curve, though single readings can be large; an effect the other way counts as inactive or inconclusive.

As for `CC(C(=O)O)c1ccc(C2CCCCC2)c2ccccc12` (configuration not stated), the Potency result in experiment [1], in experiment [2], in experiment [3], in experiment [4], in experiment [5] and in experiment [6] was “inactive” in each case.
Turning to `CO/N=C(\C(=O)N[C@@H]1C(=O)N2C(C(=O)O)=C(CSc3nnnn3C)CS[C@H]12)c1csc(N)n1`, the Potency entry in experiment [1], in experiment [2], in experiment [3], in experiment [4], in experiment [5] and in experiment [6] was “inactive” each time.
Take `CCCCCCCN(CC)CCCC(O)c1ccc(NS(C)(=O)=O)cc1` (configuration not stated): the Potency result in experiment [1], in experiment [5] and in experiment [6] was “inactive” in each case. Besides, the results for the Potency in experiment [2], in experiment [3] and in experiment [4] were 23.7 µM (active), 26.6 µM (active) and 26.6 µM (active), respectively.
In the case of `C[C@H](CSC(=O)c1ccccc1)C(=O)N1C[C@@H](Sc2ccccc2)C[C@H]1C(=O)O`, the Potency result in experiment [1], in experiment [2], in experiment [3], in experiment [4], in experiment [5] and in experiment [6] was “inactive” in each case.
As for `COC(=O)CC[C@H](N)C(=O)O`, the Potency result in experiment [1], in experiment [2], in experiment [3], in experiment [4], in experiment [5] and in experiment [6] was “inactive” in each case.
With `CN[C@@H]1CCc2[nH]c3ccc(C(N)=O)cc3c2C1`, the Potency entry in experiment [1], in experiment [2], in experiment [3], in experiment [4], in experiment [5] and in experiment [6] was “inactive” each time.
With `CC(=O)Oc1c(C)cc(OCC(O)CNC(C)C)c(C)c1C` (configuration not stated), the Potency result in experiment [1], in experiment [2], in experiment [3], in experiment [4], in experiment [5] and in experiment [6] was “inactive” throughout.
For `NCCCC[C@H](NC(=O)[C@@H]1CCCN1C(=O)[C@@H]1CSSC[C@H](N)C(=O)N[C@@H](Cc2ccccc2)C(=O)N[C@@H](Cc2ccccc2)C(=O)N[C@@H](CCC(N)=O)C(=O)N[C@@H](CC(N)=O)C(=O)N1)C(=O)NCC(N)=O`, the Potency result in experiment [1], in experiment [2], in experiment [3], in experiment [4], in experiment [5] and in experiment [6] was “inactive” throughout.
`CCCCCCCCCCCCCCCCCC(=O)[O][Al]`: the Potency entry in experiment [1], in experiment [2], in experiment [3], in experiment [4], in experiment [5] and in experiment [6] was “inactive” each time.
Turning to `O=C(O)[C@@H](O)[C@H](O)[C@H](O)[C@@H](O)C(=O)O` (tested in a mixture with another compound), the Potency result in experiment [1], in experiment [2], in experiment [3], in experiment [4], in experiment [5] and in experiment [6] was “inactive” each time.
As to `Cn1c(O)c(N=NC(N)=S)c2ccccc21`, the Potency result in experiment [1] and in experiment [6] was “inactive” throughout. Also, the Potency in experiment [2] is 5.31 µM (active); in experiment [3] it was 10.6 µM (active); in experiment [4], 8.41 µM (active); in experiment [5] it was 2.68 µM (active).
Take `CO/N=C(\C(=O)N[C@@H]1C(=O)N2C(C(=O)O)=CCS[C@H]12)c1csc(N)n1`: the Potency entry in experiment [1], in experiment [2], in experiment [3], in experiment [4], in experiment [5] and in experiment [6] was “inactive” each time.
On to `CCCCCCCCCCCCCCCCCC(=O)OCCO`, for which the Potency entry in experiment [1], in experiment [2], in experiment [3], in experiment [4], in experiment [5] and in experiment [6] was “inactive” each time.
For `COc1cc(S(C)=O)ccc1-c1nc2ncccc2[nH]1` (configuration not stated), the Potency result in experiment [1], in experiment [2], in experiment [3], in experiment [4], in experiment [5] and in experiment [6] was “inactive” each time.
In the case of `O=C(CCCN1CCC(C(=O)c2ccc(F)cc2)CC1)c1ccc(F)cc1`, the Potency entry in experiment [1], in experiment [5] and in experiment [6] was “inactive” in each case. Further, the Potency is 8.41 µM (active) in experiment [2], 3.76 µM (active) in experiment [3] and 7.5 µM (active) in experiment [4].
In the case of `COCC1=C(C(=O)OC(C)OC(=O)OC(C)C)N2C(=O)[C@@H](NC(=O)/C(=N\OC)c3csc(N)n3)[C@H]2SC1` (some centres not stated), the Potency result in experiment [1], in experiment [5] and in experiment [6] was “inactive” in each case. The Potency in experiment [2] was 1.68 µM (active) and inactive; in experiment [3], 2.37 µM (active) and inactive; in experiment [4], 1.06 µM (active) and inactive.
With `O=S(O)CNc1ccc(S(=O)(=O)c2ccc(NCS(=O)O)cc2)cc1`, the Potency result in experiment [1], in experiment [2], in experiment [3], in experiment [4], in experiment [5] and in experiment [6] was “inactive” in each case.
For `CO[C@H]1O[C@@H]2O[C@@]3(C)CC[C@H]4[C@H](C)CC[C@@H]([C@H]1C)[C@@]24OO3`, the Potency result in experiment [1], in experiment [5] and in experiment [6] was “inactive” in each case. Besides, the Potency in experiment [2] is 1.19 µM (active); in experiment [3], 1.68 µM (active); in experiment [4], 0.668 µM (active).
Regarding `CCOC(=O)[C@H](CCc1ccccc1)N[C@@H](C)C(=O)N1CC2(C[C@H]1C(=O)O)SCCS2`, the Potency result in experiment [1], in experiment [2], in experiment [3], in experiment [4], in experiment [5] and in experiment [6] was “inactive” each time.
On to `CCOC(=O)CN[C@@H](C(=O)N1CC[C@H]1C(=O)NCc1ccc(/C(N)=N/O)cc1)C1CCCCC1`, for which the Potency entry in experiment [1], in experiment [2], in experiment [3], in experiment [4], in experiment [5] and in experiment [6] was “inactive” each time.
Consider `CC(=O)N=c1sc(S(N)(=O)=O)nn1C`, for which the Potency entry in experiment [1], in experiment [2], in experiment [3], in experiment [4], in experiment [5] and in experiment [6] was “inactive” in each case.
Consider `CC1(C)S[C@@H]2[C@H](NC(=O)Cc3ccccc3)C(=O)N2[C@H]1C(=O)O`, for which the Potency result in experiment [1], in experiment [2], in experiment [3], in experiment [4], in experiment [5] and in experiment [6] was “inactive” throughout.

The record behind these values is PubChem BioAssay (Tox21).
